In article PMC12136788:
Substitutions are numbered along the chain they refer to. In all, about 24,000 sequences were measured (“enrichment r”: median about 0.99, highest 2% from about 3.7 on). This excerpt belongs to a sample that is enriched for the highest values.

T1: UNK ZnF1-3 (human, UniProt Q9C0B0 31-174)
T1 sequence: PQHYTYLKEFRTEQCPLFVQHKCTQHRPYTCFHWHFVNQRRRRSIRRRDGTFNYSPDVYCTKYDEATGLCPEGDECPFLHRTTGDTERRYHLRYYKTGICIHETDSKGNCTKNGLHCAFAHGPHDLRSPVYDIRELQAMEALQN

B1: chr11:46405157:46405158:+_ENSG00000110492_ENST00000395566|hu_hu|hu_hu_hu_mus_False|8_58 (ssRNA)
RNA: GGGAGUUCUACAGUCCGACGAUCCCCUCCCCACUUUGGGCACUUGGUGUGGGCGUGAGAGGACAGGCGUGAUUGACAAAGCUAACGGGAAGACAAAAGGCACUGGUGGGUUAUAUCUUGGGCCUGUGAGAGGGAGGGGCUCCGCAACAGAGGAUUGAGCAUCA
B2: 55264158_55264526_802_CDS_ENSMUSG00000022185_ENSMUST00000148754|mouse|control|control (ssRNA)
RNA: GGGAGUUCUACAGUCCGACGAUCGAUGGACCUCCGGGUUAAGGUAUCUCCUAAUGUUACUUUCUUUACUUCGUGCUCCACAGGUGGGGGCAAGGCAACCUCCACUGACACCUGGGGUGGCGCCGGCAGCUCGGCUUCAGGCUCCAACAGAGGAUUGAGCAUCA
B3: chrX:71549400:71549401:+_ENSMUSG00000019087_ENSMUST00000019231|mus_hu|mus_mus_mus_hu_False|18_48 (ssRNA)
RNA: GGGAGUUCUACAGUCCGACGAUCGCAGUAGGAAGAGGGAAGCUCUUCAGUCCAGUGCGCUGCAGGGUGGGAAAGCAACAACACGGAACCAAUACUCCCCUCAACCCCCCCACUGGCAUGUCACACAACAAUCUGGGUCAAAGACAACAGAGGAUUGAGCAUCA
B4: chr6:42636609:42636610:-_ENSMUSG00000036667_ENSMUST00000045054|mus_hu|FALSE|FALSE (ssRNA)
RNA: GGGAGUUCUACAGUCCGACGAUCGGCAUCAAUACAGUAAACCCCCAGGGAGUCUUUCACUUCUGGCUCAACCUUUGCAUCCACUCCAGAGCCCUCGAGGAUUUUGGCCAAAGGUGCCAGGGAUGGGUGUACACCAAUGGGAGCCAACAGAGGAUUGAGCAUCA
B5: chr2:153237265:153237266:-_ENSMUSG00000061411_ENSMUST00000109784|mus_mus|mus_mus_mus_hu_False|28_28 (ssRNA)
RNA: GGGAGUUCUACAGUCCGACGAUCAAAAAAAAAAAAAAAAAAGUGUCCUUGUGCCCAAAGUCUCAGGUGCUUGGAGUGUGGCUAGAAACAGCUCUUUUGGAUCCCACCUCUUUCAGAAACAAAAUGUACCAACUGGUGAGGCAGCAACAGAGGAUUGAGCAUCA
B6: 113287723_113287843_2736_3pUTR_ENSG00000114999_ENST00000233336|human|control|control (ssRNA)
RNA: GGGAGUUCUACAGUCCGACGAUCCCUUUUUCAUUGUAAGUUCUCACAUCUCAUCAUGUUCAAGGAGGCAUUGAUUUUCUCCUCUUUUGUAAAAGUCUCACCUGACUGCAGAAAUGUUUUCUUGAGCCAAGUAGAAAUGAGGAACAACAGAGGAUUGAGCAUCA
B7: chr2:153237265:153237266:-_ENSMUSG00000061411_ENSMUST00000109784|mus_mus|mus_mus_mus_hu_False|1_28 (ssRNA)
RNA: B5 RNA with G137A, A138G, G140C, C141A, A142G
B8: chr2:153237265:153237266:-_ENSMUSG00000061411_ENSMUST00000109784|mus_hu|FALSE|FALSE (ssRNA)
RNA: B5 RNA with G115A
B9: chr2:153237265:153237266:-_ENSMUSG00000061411_ENSMUST00000109784|mus_mus|mus_mus_mus_hu_False|28_58 (ssRNA)
RNA: B5 RNA with U78C, G79A
B10: chr2:153237265:153237266:-_ENSMUSG00000061411_ENSMUST00000109784|mus_mus|mus_mus_mus_hu_False|1_1 (ssRNA)
RNA: B5 RNA with G115A, G137A, A138G, G140C, C141A, A142G
B11: chr2:153237265:153237266:-_ENSMUSG00000061411_ENSMUST00000109784|mus_mus|mus_mus_mus_hu_False|58_58 (ssRNA)
RNA: B5 RNA with U78C, G79A, G115A
B12: chr18:65376317:65376318:+_ENSMUSG00000024589_ENSMUST00000163516|mus_mus|motif|central (ssRNA)
RNA: GGGAGUUCUACAGUCCGACGAUCUGCUAUACCAACAGAAAACUAUCCCUUUCCUAGGAAACACUAGACAGGCUCAUGUCCGGACGCGGCAGCUGCUUCUCUGGCACACUGAAAACACUCUGGGGUGGAGUGUGCAUACACAGACAACAGAGGAUUGAGCAUCA
B13: chr3:149686290:149686291:-_ENSG00000070087_ENST00000452853|perfect_dup|FALSE|FALSE (ssRNA)
RNA: GGGAGUUCUACAGUCCGACGAUCUCCAAGAGUCAAACCGUUGGUAAAGAAACCUUCCCGGUCUUUUCCUACAAUCAUAUCUAUUUCUACUGGCGUGAUGCUCUGGAAGACGCCCCCGGCCGUGGCUGCCCAGACGUAUUUGGCCAACAGAGGAUUGAGCAUCA
B14: 153895285_153895405_106_5pUTR_ENSG00000143614_ENST00000368655|human|control|control (ssRNA)
RNA: GGGAGUUCUACAGUCCGACGAUCGGCACAGGGGAUCCAGACCCUGCUGACGGGACUAGGGACGGGGGUAGGGGAGGGGGGCGGGCCGGACCGGGGCGGGCGGGCGGAGCAGACACUGCGGUACAGACGGGGGCAGCGGCGGCGCAACAGAGGAUUGAGCAUCA

What follows are binders tested against T1, UNK ZnF1-3 (assay: nsRBNS (natural sequence RNA bind-n-seq); RBNS binding buffer (assumed for nsRBNS): 25 mM Tris pH 7.5, 150 mM KCl, 3 mM MgCl2, 0.01% Triton X-100, 500 ug/ml BSA, 20 U/ml SUPERase-In, 4 C; UNK is unkempt and MSI1 is Musashi-1; names of the RNAs are library labels; protein concentration not given here; high values mean tight binding).

Binder | binding signal
B1 | 3.13 enrichment R
B2 | 0.664 enrichment R
B3 | 1.29 enrichment R
B4 | 1.69 enrichment R
B5 | 3.18 enrichment R
B6 | 0.859 enrichment R
B7 | 3.93 enrichment R
B8 | 6.49 enrichment R
B9 | 3.57 enrichment R
B10 | 6.8 enrichment R
B11 | 4.5 enrichment R
B12 | 1.06 enrichment R
B13 | 0.967 enrichment R
B14 | 0.68 enrichment R
